Screening data as filed in PubChem.
In the library only some 3.9% were active in any assay of this set; here they are far more common.
esBAF inh: SWI/SNF esBAF complex inhibition; reporter increase, % at 12.5 µM; mouse ES cells, Bmi1-luciferase knock-in reporter, 24 h; 100% = twice the neutral-well signal; 350,000 compounds, 2% hits; in the data active means activation above about 40%; inconclusive means no clear call, values can overlap the other calls;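 further: 0% = median of the plate's neutral control wells and 100% = double that signal; a rise in the Bmi1 reporter signal indicates esBAF inhibition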
Wnt act: Wnt/beta-catenin pathway activation. Wnt/beta-catenin reporter cell assay, activator, plate reader. activation, % at 9.35 µM. 300,000 compounds, 1.2% hits; in the data active means activation above about 30%, passing the limit was not always enough; inconclusive means no clear call, values can overlap the other calls;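 further: 0% = neutral control wells and 100% = positive control wells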
HSF1 activator: increases HSF-1 driven luciferase reporter signal | 300,000 compounds, 1.7% hits | activation, % at 9 µM | NIH3T3-HGL HSF-1 luciferase reporter, MG132, 8 h; 100% = twice DMSO control signal;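 active means mean replicate activation of at least 50% with a set share of replicates each reaching 50%; inconclusive means only one of those two conditions met; inactive means mean below 50% and too few replicates reaching it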;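 further: 0% = median of the neutral control wells and 100% = twice that signal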
HSF1 inhib: HSF1 inhibition. activity change, negative = inhibition, % at 7.5 µM (by protocol). NIH3T3-HGL HSE-luciferase, MG132-induced, luminescence 8 h; stronger effect = lower value. AID 2098. 300,000 compounds, 0.77% hits;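 active means more than half of replicate wells show activity change below -50%, luminescence cut by over half; inconclusive means some wells, but at most half, below -50%; inactive means no replicate well below -50%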;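 further: luciferase reports HSF-1 transcriptional activity via heat shock element; 0% = median of DMSO wells and -100% = zero luminescence signal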
MITF TRPM1 HTS: MITF TRPM1 promoter activation in melanoma cells; SK-MEL-5 TRPM1-promoter luciferase, 24 h; % of positive control, neutral wells = 0; activation, % at 12.5 µM; 300,000 compounds, 0.75% hits;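 active means mean activation of at least 80% with every replicate also reaching 80%; inconclusive means mean reaches 80% but some replicate falls short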;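 further: 0% = neutral control wells and 100% = parthenolide positive control wells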
* = called active by the depositor; ? = inconclusive; . = no result shown.

SMILES	esBAF inh	Wnt act	HSF1 activator	HSF1 inhib	MITF TRPM1 HTS
CC(=O)c1sc(NC(=O)C2COc3ccccc3O2)nc1C (centres undefined)	-50.8	35.9*	-4.6	-1.3	.
Cc1ccc(NC(=O)CN(C)S(=O)(=O)c2cccs2)cc1C	98.3*	3.0	13.2	-5.2	44.5
Cc1ccc(S(=O)(=O)NCC[C@H]2CC[C@@H](NC(=O)c3cnccn3)[C@@H](CO)O2)cc1	-0.6	.	.	.	.
CCOC(=O)CNC(=O)CSc1ncnc2c1cnn2-c1ccc(OC)cc1	-5.1	.	14.8	1.4	4.6
Cc1ncc(CN2CCCC(C(=O)Nc3ccc(-c4ccco4)cc3)C2)cn1 (centres undefined)	3.7	0.2	3.3	-3.5	4.9
Cc1nc(Nc2nc3ccccc3o2)nc(C)c1C(=O)Nc1ccc(F)cc1	.	43.2*	15.7	-1.2	-8.0
CCCCN1CCc2c([nH]c3ccccc23)C1=O	68.6*	.	34.7	18.3	75.2
CN(C)CC(=O)Nc1ccc2c(c1)[C@H]1C[C@@H](CC(=O)NCc3cc(F)ccc3F)O[C@@H](CO)[C@H]1O2	8.1	.	.	.	.
CCn1c(Cn2nnc(-c3ccccc3)n2)nnc1SCC(=O)Nc1cccc(C)c1C	33.9	.	76.5*	49.1	-3.7
O=C(NCC1CCCO1)c1c(O)c2ccccc2[nH]c1=O (centres undefined)	50.8*	.	6.7	3.8	.
COc1ccc(-c2nc3scc(-c4ccccc4)n3n2)cc1	.	3.7	121.4*	62.2	-5.8
Fc1ccc(Nc2c(-c3ccco3)nc3ccccn23)cc1	.	1.4	61.9*	32.5	21.6
COc1ccc(/C=N/Nc2cc(C)nc3ccc(Br)cc23)cc1	-43.1	-2.8	59.4*	7.2	-97.8
CC1(C)CC(=O)c2sc(NC(=O)c3ccco3)nc2C1	24.4	5.3	8.8	7.0	.
Cc1nnc(N/N=C/c2ccc(-c3ccc(Br)cc3)o2)n1N	.	5.9	47.9	44.2	7.2
S=c1[nH]nc(-c2cc(-c3ccccc3)n[nH]2)n1/N=C/C(Br)=C/c1ccccc1	.	-9.7	104.1*	98.7	.
COC(=O)c1ccc(CN2CCN(CCc3ccccc3)C(CCO)C2)cc1 (centres undefined)	.	1.2	-78.0	-72.0*	-1.6
Cc1nc(NC(=O)/C=C/c2ccc(Cl)cc2Cl)sc1C(=O)N(C)C	.	-1.6	-81.4	-75.8*	-1.7
O=C(c1ccccc1F)N1CC[C@@H]2[C@H](CO)Nc3ccc(-c4cccc(F)c4)cc3[C@@H]21	-2.6	.	.	.	.
O=C(NCc1ccccc1)c1ccc(C(=O)NCc2ccccc2)cc1	.	-25.5	.	.	-6.1
Nc1ccccc1N=Cc1ccc(-c2cccc(Cl)c2)o1	98.1*	13.6	54.5*	25.8	46.4
CO[C@@H]1CN(C)C(=O)c2ccc(NC(=O)CN(C)C)cc2OC[C@@H](C)N(C(=O)C2CCCCC2)C[C@H]1C	2.4	.	.	.	.
S=C(Nc1cccc2ccccc12)Nc1cccc2ccccc12	9.0	-5.6	.	.	-22.3
CC=Cc1ccc2n(c1=O)C[C@H]1[C@H](CO)[C@@H](C(=O)Nc3ccc(-c4ccccc4)cc3)N(CC)[C@@H]21 (mixture of isomers)	46.2*	.	.	.	.
CCc1ccc(NC(=O)c2cc(-c3cccs3)on2)cc1	39.1	-1.9	41.0	26.9	93.8*
SMILES	esBAF inh	Wnt act	HSF1 activator	HSF1 inhib	MITF TRPM1 HTS
CN1c2ccc(-c3ccc(C#N)cc3)cc2[C@@H]2[C@@H](CCN2C(=O)Cc2ccccn2)[C@@H]1CO	-1.6	.	.	.	.
O=C(Nc1cccc(Cl)c1)c1ccc2c(c1)OCCO2	30.1	-1.5	32.0	37.6	71.2
O=C(CNC(=O)c1ccc2c(c1)OCO2)N/N=C(Br)/C=C/c1ccccc1	.	.	65.8*	34.3	-2.5
O=C(C[C@@H]1C=C[C@@H](NC(=O)Nc2ccccc2F)[C@@H](CO)O1)NCc1ccc(F)cc1	-1.7	.	.	.	.
O=C(CSc1ccc(Cl)cc1)N1CCN(c2c(Cl)cccc2[N+](=O)[O-])CC1	?	.	69.6*	47.0	74.8
COc1ccc(Cn2nnnc2CN2CCc3ccccc3C2)cc1	-6.0	-4.9	-68.5	-61.2*	-9.1
C/C(=N\NS(=O)(=O)c1ccccc1)c1ccc2c(c1)OCCO2	.	-1.4	-67.4	-56.3*	2.5
C[C@@H]1CCCCO[C@H](CN(C)C(=O)Nc2ccc(C(F)(F)F)cc2)[C@@H](C)CN([C@H](C)CO)C(=O)c2cc(NC(=O)Nc3ccc(C(F)(F)F)cc3)ccc2O1	-8.1	.	.	.	.
CC1CCCCC1NC(=S)Nc1ccc(SC(F)F)cc1 (centres undefined)	25.6	.	3.0	-7.5	40.1
C[C@@H]1CN(C(=O)c2cc(COc3cccc(C(F)(F)F)c3)on2)C[C@H](C)O1	57.2*	22.6	94.7*	56.2	103.0*
Cc1cccc(NC(=O)Nc2cccc(F)c2)n1	68.3*	.	19.2	13.4	19.6
COc1cccc(OC)c1OCCNCC1COc2ccccc2O1 (centres undefined)	-0.5	1.4	52.9*	34.3	-3.1
